Test results reported in PubChem BioAssay (Tox21).
Values joined by “and” are separate entries in the source; they are usually repeats but may differ in a detail not shown here. Identical values can stand only once. Some structures have more than one record in an assay (separate samples or runs), and their calls can disagree. Active and inactive are the calls of the source. Entries that show only a call come without a potency. Unless noted, calls follow the shape of the dose curve; as a rule, active = well fitted curve in the direction sought with a large enough effect in the repeat runs; inconclusive = weak or mixed curves; inactive = no such curve, though single readings can be large; an effect the other way counts as inactive or inconclusive.

Columns and labels:
[1] = qHTS assay to identify small molecule antagonists of the glucocorticoid receptor (GR) signaling pathway - cell viability counter screen (AID 720693); also: nearly all actives have a fitted effect of over 55% in size; also: potency is read from the fitted curve at half-maximal effect
[2] = qHTS assay for identifying genotoxic compounds that show differential cytotoxicity against isogenic chicken DT40 cell lines with known DNA damage response pathways - wild type cell line (AID 743012); also: nearly all actives have a fitted effect of over 60% in size; also: potency is read from the fitted curve at half-maximal effect
Method in brief: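 Viability by ATP luminescence (CellTiter-Glo, 30 min RT) after 40 h compound treatment at 37 C/5% CO2, using 300 parental DNA repair-proficient DT40 cells per well.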

[3] = qHTS assay for identifying genotoxic compounds that show differential cytotoxicity against isogenic chicken DT40 cell lines with known DNA damage response pathways - Rev3 mutant cell line (AID 743014); also: nearly all actives have a fitted effect of over 55% in size; also: potency is read from the fitted curve at half-maximal effect
[4] = qHTS assay for identifying genotoxic compounds that show differential cytotoxicity against isogenic chicken DT40 cell lines with known DNA damage response pathways - Rad54/Ku70 mutant cell line (AID 743015); also: nearly all actives have a fitted effect of over 60% in size; also: potency is read from the fitted curve at half-maximal effect
[5] = qHTS assay to identify small molecule antagonists of the thyroid receptor (TR) signaling pathway - cell viability counter screen (AID 743064); also: nearly all actives have a fitted effect of over 50% in size; also: potency is read from the fitted curve at half-maximal effect
Method in brief: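 Viability of T3-stimulated (1 nM final) GH3.TRE-Luc cells is measured by CellTiter-Fluor fluorescence after 23.5 h compound exposure at 37 °C plus 30 min reagent incubation.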

[6] = system: thyroid hormone receptor (rat, GH3 cells); experiment: qHTS assay to identify small molecule agonists of the thyroid receptor (TR) signaling pathway (AID 743066; calls by dose curve)
[7] = qHTS assay to identify small molecule antagonists of the estrogen receptor alpha (ER-alpha) signaling pathway - cell viability counter screen (AID 743074; calls by dose curve;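 also: HEK293 cells carrying ER-alpha-UAS-bla reporter stimulated with 17beta-estradiol; nearly all actives have a fitted effect of over 45% in size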)
[8] = molecular target: Estrogen receptor (Homo sapiens) (UniProt P03372); experiment: qHTS assay to identify small molecule agonists of the estrogen receptor alpha (ER-alpha) signaling pathway (AID 743075; calls by dose curve;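 also: HEK293 GripTite cells with ER-alpha and UAS-driven beta-lactamase reporter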; also: potency is read from the fitted curve at half-maximal effect)
Aromatase (Homo sapiens) = Aromatase (Homo sapiens) (UniProt P11511); experiment: qHTS assay to identify aromatase inhibitors (AID 743083); also: nearly all actives have a fitted effect of over 55% in size; also: potency is read from the fitted curve at half-maximal effect
[9] = qHTS assay to identify small molecule antagonists of the androgen receptor (AR) signaling pathway - cell viability counter screen (AID 743033; also: nearly all actives have a fitted effect of over 45% in size)
[10] = qHTS assay to identify small molecule antagonists of the thyroid receptor (TR) signaling pathway (AID 743065); also: nearly all actives have a fitted effect of over 55% in size; also: potency is read from the fitted curve at half-maximal effect
Method in brief: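 Antagonism measured as loss of luciferase signal in GH3 cells stably carrying a TRE-luciferase reporter, co-treated with compound and T3 (1 nM final) for 23.5 h at 37 C. Viability was read in the same well by CellTiter-Fluor.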

[11] = molecular target: Estrogen receptor (Homo sapiens) (UniProt P03372); experiment: qHTS assay to identify small molecule antagonists of the estrogen receptor alpha (ER-alpha) signaling pathway (AID 743069; active = well fitted curve in the direction sought with a large enough effect in the signal ratio in the repeat runs, not every such curve was filed as active; inconclusive = weak or mixed curves, or effect the other way; inactive = no such curve, though single readings can be large or run the other way; the % refers to the signal ratio)
Method in brief: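 Antagonist mode: compounds in DMSO were co-added with 17beta-estradiol to ER-alpha-bla HEK293 cells (2% charcoal-stripped serum) and left 18 h at 37C. Reporter inhibition was measured as FRET fluorescence after 2 h LiveBLAzer substrate at room temperature.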

[12] = molecular target: Estrogen receptor (Homo sapiens) (UniProt P03372); experiment: qHTS assay to identify small molecule agonists of the estrogen receptor alpha (ER-alpha) signaling pathway using the BG1 cell line (AID 743079); also: nearly all actives have a fitted effect of over 20% in size; also: potency is read from the fitted curve at half-maximal effect
[13] = qHTS assay to identify small molecule antagonists of the estrogen receptor alpha (ER-alpha) signaling pathway using the BG1 cell line - cell viability counter screen (AID 743081);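 also: compound given together with 17beta-estradiol as the ER stimulus; series mostly up to about 70 µM; nearly all actives have a fitted effect of over 45% in size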
[14] = qHTS assay to identify small molecule antagonists of the estrogen receptor alpha (ER-alpha) signaling pathway using the BG1 cell line (AID 743080; calls by dose curve;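 also: BG1 cells stimulated with 17beta-estradiol alongside compound; nearly all actives have a fitted effect of over 25% in size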; also: potency is read from the fitted curve at half-maximal effect)
Method in brief: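 Quantitative HTS on the Tox21 10K library: BG1 cells with endogenous ER-alpha and ERE-luciferase reporter, 17beta-estradiol stimulation, 21.5 h compound exposure, luminescence endpoint with parallel fluorescence cytotoxicity counter-read.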

[15] = qHTS assay to identify small molecule antagonists of the androgen receptor (AR) signaling pathway using the MDA cell line - cell viability counter screen (AID 743041; also: nearly all actives have a fitted effect of over 45% in size)
Method in brief: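 Viability read by CellTiter-Fluor fluorescence in the same wells as the antagonist screen, added after 15.5 h of a 16 h, 37C exposure. Human breast carcinoma MDA-kb2 AR-luc cells, compounds co-dosed with agonist R1881.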

[16] = molecular target: Androgen receptor (Homo sapiens) (UniProt P10275); experiment: qHTS assay to identify small molecule agonists of the androgen receptor (AR) signaling pathway using the MDA cell line (AID 743040; also: nearly all actives have a fitted effect of over 20% in size)
Method in brief: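 Luciferase agonist assay: 16 h compound exposure at 37C without CO2 in MDA-kb2 AR-luc cells, whose MMTV promoter responds to both AR and GR. Luminescence measured after 30 min room-temperature incubation with ONE-Glo.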

[17] = molecular target: Androgen receptor (Homo sapiens) (UniProt P10275); experiment: qHTS assay to identify small molecule antagonists of the androgen receptor (AR) signaling pathway using the MDA cell line (AID 743042; also: nearly all actives have a fitted effect of over 55% in size)
Method in brief: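 Antagonist mode: compounds plus R1881 agonist added to MDA-kb2 AR-luc cells, incubated 16 h at 37C. Luciferase reporter luminescence quantified, with multiplexed CellTiter-Fluor readout for cell viability.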

Aromatase (Homo sapiens), sequence (P11511 whole entry, looked up): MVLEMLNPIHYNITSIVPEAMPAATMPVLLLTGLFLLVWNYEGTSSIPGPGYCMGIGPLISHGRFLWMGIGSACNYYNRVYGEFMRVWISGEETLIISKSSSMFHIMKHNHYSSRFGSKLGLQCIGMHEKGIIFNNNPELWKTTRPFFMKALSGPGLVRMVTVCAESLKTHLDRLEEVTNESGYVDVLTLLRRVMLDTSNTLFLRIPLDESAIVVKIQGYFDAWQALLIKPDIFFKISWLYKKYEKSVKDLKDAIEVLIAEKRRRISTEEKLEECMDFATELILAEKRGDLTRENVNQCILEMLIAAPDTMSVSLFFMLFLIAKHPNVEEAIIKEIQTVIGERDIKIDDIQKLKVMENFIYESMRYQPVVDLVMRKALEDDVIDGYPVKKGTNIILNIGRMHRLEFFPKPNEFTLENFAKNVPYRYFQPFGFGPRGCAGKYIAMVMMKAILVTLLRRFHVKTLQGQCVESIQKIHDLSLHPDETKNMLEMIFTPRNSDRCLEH
Estrogen receptor (Homo sapiens), sequence (P03372 whole entry, looked up): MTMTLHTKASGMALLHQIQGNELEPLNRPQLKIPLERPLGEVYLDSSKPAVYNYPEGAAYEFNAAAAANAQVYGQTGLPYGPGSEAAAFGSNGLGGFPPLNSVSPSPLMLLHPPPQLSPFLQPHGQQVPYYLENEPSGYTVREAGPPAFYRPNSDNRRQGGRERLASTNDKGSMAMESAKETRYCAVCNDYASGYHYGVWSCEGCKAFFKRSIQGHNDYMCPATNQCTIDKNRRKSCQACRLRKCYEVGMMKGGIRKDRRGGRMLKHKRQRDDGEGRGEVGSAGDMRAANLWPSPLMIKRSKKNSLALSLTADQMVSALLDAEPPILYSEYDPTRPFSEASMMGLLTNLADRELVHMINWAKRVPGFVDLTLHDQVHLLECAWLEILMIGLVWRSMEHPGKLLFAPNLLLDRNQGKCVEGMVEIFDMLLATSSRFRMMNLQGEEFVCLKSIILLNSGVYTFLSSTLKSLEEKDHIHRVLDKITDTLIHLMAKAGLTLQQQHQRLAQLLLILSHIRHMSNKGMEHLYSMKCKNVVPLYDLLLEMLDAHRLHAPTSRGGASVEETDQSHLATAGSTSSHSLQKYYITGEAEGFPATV
Androgen receptor (Homo sapiens), sequence (P10275 whole entry, looked up): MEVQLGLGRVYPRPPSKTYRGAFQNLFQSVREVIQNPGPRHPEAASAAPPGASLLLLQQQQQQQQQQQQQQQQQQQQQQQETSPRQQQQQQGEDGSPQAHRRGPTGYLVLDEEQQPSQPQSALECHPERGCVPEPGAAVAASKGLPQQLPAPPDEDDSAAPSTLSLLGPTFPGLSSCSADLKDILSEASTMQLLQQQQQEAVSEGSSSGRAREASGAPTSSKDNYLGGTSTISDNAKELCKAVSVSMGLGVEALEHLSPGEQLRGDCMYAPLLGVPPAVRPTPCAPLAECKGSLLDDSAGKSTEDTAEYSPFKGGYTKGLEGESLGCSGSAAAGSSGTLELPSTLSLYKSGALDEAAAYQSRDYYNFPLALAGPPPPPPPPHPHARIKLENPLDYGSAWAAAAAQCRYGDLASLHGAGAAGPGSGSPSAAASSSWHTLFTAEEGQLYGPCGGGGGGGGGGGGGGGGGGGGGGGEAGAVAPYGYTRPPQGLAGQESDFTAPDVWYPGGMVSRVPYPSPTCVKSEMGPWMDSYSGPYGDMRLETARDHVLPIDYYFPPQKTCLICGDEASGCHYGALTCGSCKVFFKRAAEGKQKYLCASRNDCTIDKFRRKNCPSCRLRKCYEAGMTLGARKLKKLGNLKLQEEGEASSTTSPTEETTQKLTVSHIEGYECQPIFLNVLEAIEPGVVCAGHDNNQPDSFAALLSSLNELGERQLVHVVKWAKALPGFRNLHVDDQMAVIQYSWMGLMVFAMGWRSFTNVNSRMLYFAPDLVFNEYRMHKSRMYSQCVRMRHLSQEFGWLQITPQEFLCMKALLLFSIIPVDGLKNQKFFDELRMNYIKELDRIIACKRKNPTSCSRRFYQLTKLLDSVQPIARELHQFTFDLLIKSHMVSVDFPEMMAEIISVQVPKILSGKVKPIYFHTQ

| SMILES | Potency [1] | Potency [2] | Potency [3] | Potency [4] | Potency [5] | outcome [6] | Potency [7] | Potency [8] | Potency (Aromatase (Homo sapiens)) | Potency [9] | Potency [10] | Potency [11] | Potency [12] | Potency [13] | Potency [14] | Potency [15] | outcome [16] | Potency [17] |
| --- | --- | --- | --- | --- | --- | --- | --- | --- | --- | --- | --- | --- | --- | --- | --- | --- | --- | --- |
| O=C(O)c1cc(O)c2ccccc2c1O | inactive | 6.11 µM (active) | 5.45 µM (active) | 6.11 µM (active) | 9.69 µM (active) | inactive | inactive | inactive | 9.69 µM (active) |  |  |  |  |  |  |  |  |  |
| O=C1CCc2cc(OCCCCc3nnnn3C3CCCCC3)ccc2N1 | inactive | inactive | inactive |  | inactive | inactive | inactive | inactive | inactive | inactive | inactive | inactive | inactive | inactive |  |  |  |  |
| COc1cc2nc(N3CCN(C(=O)c4ccco4)CC3)nc(N)c2cc1OC | inactive | 10.6 µM (active) | 13.3 µM (active) | 13.3 µM (active) | 8.41 µM (active) |  | inactive | inactive |  |  | 8.41 µM (active) |  | inactive | inactive | inactive |  |  |  |
| CN(C)Cc1cc(C(C)(C)C)c(O)c(C(C)(C)C)c1 | inactive | 17.2 µM (active) | 17.2 µM (active) | 17.2 µM (active) |  | inactive | inactive |  | inactive |  |  |  |  |  |  | inactive |  |  |
| Cc1nc2n(c(=O)c1CCN1CCC(c3noc4cc(F)ccc34)CC1)CCCC2 | inactive | 9.44 µM (active) |  | inactive |  | inactive | inactive | inactive | inactive | inactive | inactive | inactive | inactive |  |  | inactive |  |  |
| CN1CCN(Cc2cc(-c3ccc4[nH]c(=O)oc4c3)co2)[C@@H](c2ccc(F)cc2)C1 | inactive | 14.8 µM (active) | 16.6 µM (active) | 14.8 µM (active) | 46.7 µM (active) |  | inactive | inactive |  |  |  |  |  |  |  | inactive |  |  |
| CC/C=C\CCCCCO | inactive | inactive | inactive | inactive |  | inactive | inactive |  |  |  | inactive |  |  | inactive |  |  |  |  |
| CN1CCCCC1CCN1c2ccccc2Sc2ccc(S(C)=O)cc21 (configuration not stated) | inactive | 29.8 µM (active) | 29.8 µM (active) | 29.8 µM (active) | inactive and 13.3 µM (active) | inactive | inactive | inactive | inactive |  |  |  | inactive | inactive | inactive | inactive |  |  |
| Nc1nc(N)nc(-c2cc(Cl)ccc2Cl)n1 | inactive | inactive | inactive |  | inactive | inactive | inactive |  |  | inactive | inactive |  |  | inactive |  | inactive |  |  |
| C#C[C@]1(OC(C)=O)CC[C@H]2[C@@H]3CCC4=C/C(=N/O)CC[C@@H]4[C@H]3CC[C@@]21CC | 21.3 µM (active) | 9.44 µM (active) | 13.3 µM (active) | 10.6 µM (active) |  |  | inactive | 0.952 µM [inconclusive] (active) | 23.7 µM (active) |  | 21.1 µM (active) |  | 106 nM (active) | inactive | inactive |  |  |  |
| CCCCNS(=O)(=O)c1ccc(C)cc1 | inactive | inactive | inactive | inactive | inactive | inactive | inactive | inactive |  |  | inactive | inactive | inactive | inactive | inactive |  |  |  |
| CC1=Nc2ccccc2C1(C)C | inactive | inactive | inactive |  | inactive | inactive | inactive | inactive | inactive | inactive | inactive | inactive | inactive | inactive | inactive |  |  |  |
| C#C[C@]1(OC(C)=O)CC[C@H]2[C@@H]3CCC4=C[C@@H](OC(C)=O)CC[C@@H]4[C@H]3CC[C@@]21C | inactive | 3.76 µM (active) and 6.68 µM (active) | 10.6 µM (active) and 16.8 µM (active) | 10.6 µM (active) and 11.9 µM (active) |  |  | inactive | 0.0085 µM [inconclusive] (active) | inactive |  |  |  | 0.7 nM (active) and 4.7 nM (active) | inactive | 33.5 µM (active) |  |  |  |
| CCCCCc1ccc(Cl)cc1 | inactive | inactive | inactive | inactive | inactive | inactive | inactive | inactive | inactive |  |  | inactive | inactive | inactive | inactive | inactive |  |  |
| O=c1oc2cc(O)ccc2c2oc3cc(O)ccc3c12 | inactive | inactive | inactive |  | inactive |  |  |  | inactive | inactive |  |  |  | inactive |  | inactive |  |  |
| CC(C)(C)c1ccc(C(O)CCCN2CCC(C(O)(c3ccccc3)c3ccccc3)CC2)cc1 (configuration not stated) | inactive | 4.22 µM (active) and 3.76 µM (active) | inactive and 9.44 µM (active) | 9.44 µM (active) | inactive and 5.96 µM (active) | inactive | inactive | inactive | inactive and 29.8 µM (active) |  |  | inactive | inactive | inactive | inactive | inactive |  |  |
| O=C1CCCCCCCCCCCCCCCO1 | inactive | inactive |  | inactive | inactive | inactive | inactive | inactive | inactive | inactive | inactive |  | inactive | inactive | inactive | inactive |  |  |
| Cc1cc(=O)oc2cc(O)cc(O)c12 | inactive | inactive | inactive |  |  | inactive | inactive | inactive | inactive | inactive | inactive |  |  |  | inactive |  | inactive | inactive |
